Measurements taken from PubChem BioAssay (NCATS).

These compounds were tested against Lysosomal acid glucosylceramidase (Homo sapiens) (UniProt P04062) (assay: Glucocerebrosidase-p2 (AID 348)). Settings: purified GBA, blue fluorogenic substrate, 40 min; in the data active means potency below about 10 µM; inactive means the rest.
Procedure, shortened: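 Compounds titrated from 0.6 nM upwards against 0.2 nM enzyme in pH 5.9 citric acid/KH2PO4, taurocholate, tween-20; blue fluorogenic substrate 80 uM, 40 min room temperature, stopped and read Ex 365/Em 440 for AC50.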
Potency means the concentration at half of the fitted maximal effect.

Sequence of Lysosomal acid glucosylceramidase (Homo sapiens) (P04062 whole entry, looked up): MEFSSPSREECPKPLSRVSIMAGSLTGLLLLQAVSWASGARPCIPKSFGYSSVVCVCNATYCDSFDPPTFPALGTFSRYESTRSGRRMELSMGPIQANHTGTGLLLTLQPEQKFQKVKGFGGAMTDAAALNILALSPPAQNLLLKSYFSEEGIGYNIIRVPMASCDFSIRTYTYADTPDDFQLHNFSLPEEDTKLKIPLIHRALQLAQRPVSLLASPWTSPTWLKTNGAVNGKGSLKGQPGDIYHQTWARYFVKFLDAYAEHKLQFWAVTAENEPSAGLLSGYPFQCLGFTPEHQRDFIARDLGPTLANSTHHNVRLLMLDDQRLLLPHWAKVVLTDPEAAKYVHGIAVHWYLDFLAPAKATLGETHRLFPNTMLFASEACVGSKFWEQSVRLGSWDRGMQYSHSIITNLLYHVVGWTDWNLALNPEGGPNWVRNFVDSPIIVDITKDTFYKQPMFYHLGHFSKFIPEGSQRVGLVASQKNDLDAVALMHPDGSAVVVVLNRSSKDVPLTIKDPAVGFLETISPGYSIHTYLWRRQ

Potency, inactive:
N#Cc1ccc(CN2CC3(CCN(C(=O)c4cnccn4)CC3)C2)cc1 > 11.4 µM
CC(C)NC(=O)N1CC[C@@]2(CCCN(S(=O)(=O)c3ccccc3)C2)C1 > 11.4 µM
O=C(c1cccc(F)c1)N1CCC2(CC1)CN(c1ccccn1)C2 > 11.4 µM
COc1ccc(C(=O)N2CCC3(CCN(Cc4ccc(C#N)cc4)CC3)CC2)cc1 > 11.4 µM
O=C(c1cccc(F)c1)N1CCC2(CCCN(C(c3ccccc3)c3ccccc3)C2)CC1 > 11.4 µM
O=C(c1ccncc1)N1CCC2(CC1)CN(c1ccccn1)C2 > 11.4 µM
COc1ccccc1CN1CCC2(CC1)CCN(S(C)(=O)=O)CC2 > 11.4 µM
Cn1cccc1C(=O)N1CCC[C@@]2(CCN(C(=O)Nc3cccc(F)c3)C2)C1 > 11.4 µM
CC(C)CN1CC[C@@]2(CCCN(C(=O)c3ccco3)C2)C1 > 11.4 µM
COc1ccccc1CN1CCCC2(CCN(S(=O)(=O)c3ccccc3)CC2)C1 > 11.4 µM
Cn1cccc1C(=O)N1CCC2(CCCN(C(c3ccccc3)c3ccccc3)C2)CC1 > 11.4 µM
COC(=O)N1CCC2(CC1)CN(c1ccc(-c3ccccc3)cc1)C2 > 11.4 µM
COCC(=O)N1CCC2(CCCN(Cc3ccc(C#N)cc3)C2)CC1 > 11.4 µM
COCC(=O)N1CCC2(CC1)CCN(c1ncccn1)CC2 > 11.4 µM
O=C(c1ccncc1)N1CCC2(CCCN(Cc3nccs3)C2)CC1 > 11.4 µM
COC(=O)N1CCC2(CCCN(C(=O)Nc3cccc(C#N)c3)C2)CC1 > 11.4 µM
c1ccc(Nc2ncnc3ccc(-c4cccnc4)cc23)cc1 > 11.4 µM
O=C(c1csnn1)N1CCC2(CCN(Cc3cc(C(F)(F)F)cc(C(F)(F)F)c3)CC2)CC1 > 11.4 µM
CN(C)Cc1ccccc1-c1ccc2ncnc(N3CCOCC3)c2c1 > 11.4 µM
O=S(=O)(c1ccccc1)N1CCC2(CC1)CN(c1ccncc1)C2 > 11.4 µM
COC(=O)N1CCC2(CCCN(c3ccccn3)C2)CC1 > 11.4 µM
CC(=O)N1CCC2(CCCN(Cc3ccc(C#N)cc3)C2)CC1 > 11.4 µM
COc1ccccc1CN1CCC2(CC1)CCN(C(=O)c1cccc(F)c1)CC2 > 11.4 µM
